Compound activity: PubChem, National Center for Advancing Translational Sciences (NCATS)
Shown are actives, neighbours in structure and some others; about 2.3% of the full set was active somewhere.
BCR signal inh = qHTS Assay to Find Inhibitors of Chronic Active B-Cell Receptor Signaling | ABC-DLBCL IkBa-CBG/CBR reporter, luminescence ratio, 4 h | Potency, µM (highest dose often 46.1 µM), inactives show top-dose activity change, negative = inhibition, most hits filed as inhibitors | 0.05% of 340,000 active | AID 493014, 2011; active = well fitted inhibition curve with a large enough effect in the signal ratio, with a control signal flat, not every such curve was filed as active; inconclusive = small, poorly fitted or top-dose-only effect, or effect the other way, or a change in a side signal; the % refers to the signal ratio;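 also: plate controls were basal doxycycline-induced cells for no effect and cells given 10 µM MG132 for full effect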
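Concentration-response series (up to 46 uM) were applied to TMD8 dual-reporter cells for 4 h at 37C with doxycycline. Green/red ratio, after filter-overlap correction, defined %Activity; red signal alone was normalised to basal cells and zero luminescence.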
aSyn yeast inh = qHTS of alpha-syn Inhibitors; Yeast expressing alpha-synuclein, growth rescue, BacTiter-Glo, 24 h; 0.14% of 370,000 active; Potency, µM (series often up to 46.1 µM), inactives show at the top dose growth rescue (activation), most hits filed as activators; also: % of control where 0% means no effect; nearly all actives have a fitted effect of over 65% in size
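Screening used galactose-induced yeast with toxic alpha-synuclein levels, exposed to compound for 24 hr at 30 deg C. Cell growth, read with BacTiter-Glo luminescence, gave the measured signal.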
TDP43 rescue = qHTS of TDP-43 Inhibitors | AID 652104, 2013 | 1.8% of 410,000 active | TDP-43 expressing yeast growth rescue, BacTiter-Glo, 24 h | Potency, µM (titrated, usually from 46.1 µM), for inactives: at the highest dose growth rescue (activation), actives largely listed as activators; also: % of control where 0% means no effect; nearly all actives have a fitted effect of over 50% in size
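In this qHTS, compounds that restore growth of yeast expressing TDP-43 appear as activators. Cells (OD600=0.02, galactose medium, raffinose-pregrown) are incubated with compound 24 hr at 30 deg C and growth is quantified by BacTiter-Glo.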
FUS yeast rescue = qHTS for Suppressors of FUS Proteinopathy: Primary screen using FUS-linked yeast assay; S. cerevisiae FUS-expressing, growth rescue, OD600, 24 h; Potency, µM (top dose mostly 76.6 µM), actives largely listed as activators; 0.24% of 390,000 active;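 also: plate controls were DMSO vehicle for no effect and reference control for full effect; nearly all actives have a fitted effect of over 55% in size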
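Steps: raffinose overnight preculture; dilution to OD 0.005 in 2% galactose minimal medium; compound addition (concentration series); 24hr at 30C, 99% humidity; absorbance read at 600 nm.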
Abeta rescue = qHTS for compounds that reverse cellular toxicity of Amyloid beta (A-beta) peptide in yeast: Primary Screen; 0.063% of 410,000 active; AID 1347071, 2019; Potency, µM (highest dose often 46.1 µM), usual class: activators; yeast expressing A-beta42, growth rescue, OD600, 48 h; response scale: 0% DMSO, 100% iron-clioquinol control; also: nearly all actives have a fitted effect of over 55% in size
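Yeast A-beta toxicity model in growth medium with pinned compounds, 48 h at 30 C; growth read as absorbance at 600 nm. Normalized to FeCl3/clioquinol equimolar mix (positive) and DMSO (negative).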
uPA surface inh = qHTS for Inhibitors of Cell Surface uPA Generation; cell surface uPA generation assay, qHTS; Potency, µM (titrated, usually from 38.3 µM), inactives show at the top dose activity change, negative = inhibition, hits mostly inhibitors; 0.31% of 330,000 active; active = well fitted inhibition curve with a large enough effect; inconclusive = small, poorly fitted or top-dose-only effect; inactive = no such curve, though single readings can be large or run the other way; tested in mouse RAW 264.7 cells; also: % is scaled to controls: 0 for no effect and ±100 for the full control effect; nearly all actives have a fitted effect of over 55% in size
An asterisk follows results filed as active; i = inactive; ? = inconclusive; · = no result given; [ ] = remark or other dose. Unless noted, calls follow the shape of the dose curve; as a rule, active = well fitted curve in the direction sought with a large enough effect; inconclusive = small, poorly fitted or top-dose-only effect, or another doubt; inactive = no such curve, though single readings can be large; an effect the other way counts as inactive or inconclusive. Potency is read from the fitted curve at half-maximal effect.

SMILES | BCR signal inh | aSyn yeast inh | TDP43 rescue | FUS yeast rescue | Abeta rescue | uPA surface inh
Cc1ccccc1N1C(=O)C(Cl)=C(N2CCOCC2)C1=O | 0% | 2% | 8% | i | i | -6%
O=C(COC(=O)/C=C/c1ccc(Cl)cc1)NC1CC1 | -2% | 0% | 35µM* | i | i | -15%
Fc1ccccc1CNc1nc(NCC2CC2)nc2ccsc12 | · | -4% | 6% | i | i | ·
COc1ccc(C(=O)O/N=C(\N)c2ccc(Br)cc2)cc1 | 12% | -26% | 2.5µM* | i | i | -4%
NC(=O)c1ccc(N2CCN(c3ncc(C(F)(F)F)cc3Cl)CC2)cc1 | 3% | 8% | 5% | i | i | 0%
CCNc1nc(NCC)nc(OCCOC(C)=O)n1 | 0% | -3% | -12% | i | ? | -7%
COc1ccc(S(=O)(=O)Nc2cc(Cl)ccc2OC)cc1 | ? | 24% | 3.2µM* | · | i | -12%
COc1cccc(NC(=O)Nc2ccccc2SC)c1 | ? | -9% | 20µM* | i | i | 6%
COc1ccc(NC(=O)C2CC(c3c(F)cccc3Cl)=NO2)cc1 (stereo unspecified) | 3% | -2% | 13µM* | i | i | -7%
CCCNC(=O)c1csc(Nc2cccc3ccccc23)n1 | ? | -34% | 32µM* | i | i | -19%
COc1cc(OC)c2c(=O)cc(-c3cccnc3)oc2c1 | ? | ? | 1% | i | i | 7%
Cc1ccc2c(c1)COc1c3ccc(C(=O)O)cc3nn1-2 | ? | 7% | 5% | i | i | ?
Clc1cccc(Cc2c(-c3cccc(Br)c3)nc3c4ccccc4ccn23)c1 | · | -3% | 20% | i | i | ·
Cc1cccc(-c2nc(CCNC(=O)Cc3ccccc3)cs2)c1 | · | · | 16µM* | i | i | ·
c1ccc(-c2ccn3nnnc3n2)cc1 | -14% | 9% | 22% | i | i | 0%
COc1ccc(CNC(=O)CCc2c(C)nc3c4cccnc4nn3c2C)cc1 | · | · | 0% | i | i | ·
Cn1cnc([N+](=O)[O-])c1S(=O)(=O)Oc1cccc2ccccc12 | · | -47% | ? | i | i | -15%
O=C(NCc1ccc2c(c1)OCO2)c1cc([N+](=O)[O-])ccc1N1CCCCC1 | 23µM* | 9% | 20µM* | · | i | -11%
Cc1ccc(CNC(=O)CO/N=C/c2ccc3c(c2)OCO3)cc1 | -5% | 6% | 20µM* | i | i | -3%
S=C(c1cccs1)N1CCN(c2ccccc2)CC1 | · | 9% | 18µM* | · | i | 6%
O=C(N/N=C/c1c[nH]c2ccccc12)c1sc2ccccc2c1Cl | -1% | -2% | 11% | i | i | -16%
CC(C)(C)c1ccc(/C=N/Nc2ccc(C(=O)O)cc2)cc1 | ? | -33% | 16µM* | i | i | 9%
O=C(CSc1ccc(F)cc1)NCCSc1ccccc1 | 10% | 6% | 13µM* | i | i | 1%
CC1=CC(C)(C)NC(=S)N1C(C)c1ccccc1 (stereo unspecified) | 3% | -7% | 15% | i | 10µM* | 1%
COCCCNc1nc2ccccc2nc1NS(=O)(=O)c1ccc(C)c(C)c1 | 4% | 9% | ? | i | i | -1%
SMILES | BCR signal inh | aSyn yeast inh | TDP43 rescue | FUS yeast rescue | Abeta rescue | uPA surface inh
COc1cc(C(O)c2nc(-c3cc4ccccc4o3)cs2)ccc1F (stereo unspecified) | · | -17% | 17% | i | ? | ·
COc1cc(/C=C2\NC(=S)NC2=O)ccc1OCc1cccc(C(=O)O)c1 | ? | -3% | -19% | i | i | 9%
CSc1ccc(C2=CC(=O)C[C@H](c3ccc4c(c3)OCO4)C2)cc1 | -6% | 0% | -9% | i | i | -4%
Nc1ccc(-c2nc3ncccc3o2)cc1 | 3% | 16µM* | 13% | i | ? | ?
CCn1c(SCC(=O)Nc2ccc3c(c2)c2ccccc2n3CC)nnc1-c1ccco1 | 3% | -11% | 20% | 25µM* | i | -6%
CN(CC(=O)Nc1ccc(Cl)c(C(F)(F)F)c1)C(=O)CCCNC(=O)c1ccc(Cl)cc1 | ? | -10% | 11% | i | i | 8.9µM*
CC(C)(C)C(O)C(Cc1ccccc1Cl)n1cncn1 (stereo unspecified) | 0% | 14% | 35µM* | i | i | -5%
COc1cc(NC(=O)CSc2nc3nc(C)c(Cc4ccc(C)cc4)c(C)n3n2)cc(OC)c1 | ? | · | 20% | 32µM* | i | ·
O=C(OCc1ccccc1)N1CCC2CC1c1cc(-c3ccccc3)ccc12 (stereo unspecified) | · | 6% | 18% | i | i | 0%
Cc1c(C(=O)Nc2cccnc2)oc2ccc(Br)cc12 | ? | -11% | 8.9µM* | i | i | -7%
COc1ccc(N2CCN(C(=O)c3ccc(CS(=O)(=O)c4ccc(OC)cc4)o3)CC2)cc1 | ? | -22% | -13% | i | i | -7%
COc1ccc(/C(N)=N/OC(=O)c2cccs2)cc1OC | -19% | 3% | 22µM* | i | i | -15%
Cn1c(NCCCN2CCOCC2)nc2c1c(=O)n(Cc1ccc(Cl)cc1Cl)c(=O)n2C | -1% | 12% | 5% | i | i | 2%
COc1cc(C(=O)NNC(=O)CCOc2ccccc2)cc(OC)c1OC | -3% | 3% | 0% | · | i | -3%
Cc1ccc(NC(=O)Cc2ccc(-c3ccccc3)cc2)nc1 | ? | 7% | 7.1µM* | i | ? | 1%
Cc1cc(C)cc(Cn2c3ccc(NC(=S)NC4CCCCC4)cc3c(=O)n2C)c1 | · | -9% | 17% | 28µM* | i | ·
CC(C)(O)CCc1c(-c2ccc(O)cc2O)oc2c3c(cc(O)c2c1=O)OC(C)(C)C=C3 | · | -2% | 13µM* | ? | i | 0%
O=C(CCCCl)NC(=S)Nc1cc(C(F)(F)F)ccc1N1CCOCC1 | 0% | 0% | 13µM* | i | ? | -21%
COC(=O)Oc1ccc(/C=C/C(=O)OC(C)C)cc1OC(=O)OC | 2% | -12% | 14µM* | i | i | -8%
O=C(COC(=O)/C=C/c1cccc(Cl)c1)NC1CCCC1 | 2% | -3%[1.84 µM] | 13µM* | i | i | -4%
COc1ccc([C@@H]2CC(=O)c3c(O)cc(O[C@@H]4OC(CO[C@@H]5OC(C)[C@H](O)[C@@H](O)[C@H]5O)[C@@H](O)[C@H](O)[C@H]4O)cc3O2)cc1O (stereo partly specified) | 1% | 6% | 9% | i | i | 8%
O=C(Nc1ccccc1Oc1ccccc1)c1ccccc1F | ? | -8% | 13µM* | i | i | -2%
